Shown is part of a subset that was picked to be rich in the strongest signals.
Tests used:
Assay in all cases: glycan array binding signal (z-score within array); higher = stronger binding
[1] = test system: Neu5Ac(a2-3)Gal(b1-4)GlcNAc(b1-2)Man(a1-3)[GlcNAc(b1-2)Man(b1-4)GlcNAc(b1-2)Man(a1-6)]Man(b1-4)GlcNAc(b1-4)GlcNAc; settings: glycan notation: IUPAC condensed, linker removed
In short: (§1)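 The binding signal is a Z-score computed within each array. Data were drawn from 3228 arrays in the Consortium for Functional Glycomics database, restricted to those with a known protein sequence. Scores were averaged over arrays of the same protein sequence at different concentrations or buffers, and over linkers, and negative values can be taken as non-binding.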

[2] = test system: Neu5Ac(a2-3)Gal(b1-4)GlcNAc(b1-3)Gal(b1-4)GlcNAc; settings: glycan notation: IUPAC condensed, linker removed
In short: as §1

[3] = test system: Neu5Ac(a2-3)Gal(b1-4)GlcNAc(b1-6)[Neu5Ac(a2-3)Gal(b1-3)]GalNAc; settings: glycan notation: IUPAC condensed, linker removed
In short: as §1

[4] = test system: Neu5Ac(a2-3)Gal(b1-4)GlcNAc(b1-2)Man(a1-3)[GlcNAc(b1-4)][Neu5Ac(a2-3)Gal(b1-4)GlcNAc(b1-2)Man(a1-6)]Man(b1-4)GlcNAc(b1-4)GlcNAc; settings: glycan notation: IUPAC condensed, linker removed
In short: as §1

[5] = test system: Neu5Ac(a2-3)Gal(b1-4)GlcNAc(b1-2)Man(a1-3)[Neu5Ac(a2-3)Gal(b1-4)GlcNAc(b1-2)Man(a1-6)]Man(b1-4)GlcNAc(b1-4)[Fuc(a1-6)]GlcNAc; settings: glycan notation: IUPAC condensed, linker removed; mutation: R125K
In short: as §1

[6] = test system: Neu5Ac(a2-3)Gal(b1-4)GlcNAc(b1-2)[Neu5Ac(a2-3)Gal(b1-4)GlcNAc(b1-4)]Man(a1-3)[GlcNAc(b1-4)][Neu5Ac(a2-3)Gal(b1-4)GlcNAc(b1-4)Man(a1-6)]Man(b1-4)GlcNAc(b1-4)GlcNAc; settings: glycan notation: IUPAC condensed, linker removed; mutation: R125K
In short: as §1

[7] = test system: Neu5Ac(a2-3)Gal(b1-4)GlcNAc(b1-2)[Neu5Ac(a2-3)Gal(b1-4)GlcNAc(b1-6)]Man(a1-6)[Neu5Ac(a2-3)Gal(b1-4)GlcNAc(b1-2)Man(a1-3)]Man(b1-4)GlcNAc(b1-4)GlcNAc; settings: glycan notation: IUPAC condensed, linker removed
In short: as §1

[8] = test system: Neu5Ac(a2-3)Gal(b1-4)GlcNAc(b1-3)Gal(b1-4)GlcNAc(b1-2)Man(a1-3)[Neu5Ac(a2-3)Gal(b1-4)GlcNAc(b1-3)Gal(b1-4)GlcNAc(b1-2)Man(a1-6)]Man(b1-4)GlcNAc(b1-4)GlcNAc; settings: glycan notation: IUPAC condensed, linker removed; mutation: R125K
In short: as §1

[9] = test system: Neu5Ac(a2-3)Gal(b1-4)GlcNAc(b1-3)Gal(b1-4)GlcNAc(b1-3)Gal(b1-4)GlcNAc; settings: glycan notation: IUPAC condensed, linker removed
In short: as §1

[10] = test system: Neu5Ac(a2-3)Gal(b1-4)GlcNAc(b1-3)Gal(b1-4)GlcNAc(b1-3)[Neu5Ac(a2-3)Gal(b1-4)GlcNAc(b1-3)Gal(b1-4)GlcNAc(b1-6)]GalNAc; settings: glycan notation: IUPAC condensed, linker removed
In short: as §1

[11] = test system: Neu5Ac(a2-3)Gal(b1-4)GlcNAc(b1-3)[Neu5Ac(a2-3)Gal(b1-4)GlcNAc(b1-6)]GalNAc; settings: glycan notation: IUPAC condensed, linker removed
In short: as §1

[12] = test system: Neu5Ac(a2-3)Gal(b1-4)GlcNAc(b1-2)Man(a1-3)[Neu5Ac(a2-6)Gal(b1-4)GlcNAc(b1-2)Man(a1-6)]Man(b1-4)GlcNAc(b1-4)GlcNAc; settings: glycan notation: IUPAC condensed, linker removed
In short: as §1

[13] = test system: Neu5Ac(a2-3)Gal(b1-4)GlcNAc(b1-3)Gal(b1-4)GlcNAc(b1-3)Gal(b1-4)GlcNAc(b1-2)Man(a1-3)[Neu5Ac(a2-3)Gal(b1-4)GlcNAc(b1-3)Gal(b1-4)GlcNAc(b1-3)Gal(b1-4)GlcNAc(b1-2)Man(a1-6)]GalNAc; settings: glycan notation: IUPAC condensed, linker removed
In short: as §1

[14] = test system: Neu5Ac(a2-3)Gal(b1-4)GlcNAc6S; settings: glycan notation: IUPAC condensed, linker removed
In short: as §1

[15] = test system: Neu5Ac(a2-3)Gal(b1-4)GlcNAc(b1-3)Gal(b1-4)[Fuc(a1-3)]GlcNAc; settings: glycan notation: IUPAC condensed, linker removed
In short: as §1

[16] = test system: Neu5Ac(a2-3)Gal(b1-4)GlcNAc(b1-6)[Gal(b1-3)]GalNAc; settings: glycan notation: IUPAC condensed, linker removed
In short: as §1

[17] = test system: Neu5Ac(a2-3)Gal(b1-4)GlcNAc(b1-2)[Neu5Ac(a2-3)Gal(b1-4)GlcNAc(b1-4)]Man(a1-3)[GlcNAc(b1-4)][Neu5Ac(a2-3)Gal(b1-4)GlcNAc(b1-2)[Neu5Ac(a2-3)Gal(b1-4)GlcNAc(b1-6)]Man(a1-6)]Man(b1-4)GlcNAc(b1-4)GlcNAc; settings: glycan notation: IUPAC condensed, linker removed
In short: as §1

[18] = test system: Neu5Ac(a2-3)Gal(b1-4)GlcNAc(b1-3)Gal; settings: glycan notation: IUPAC condensed, linker removed
In short: as §1

[19] = test system: Neu5Ac(a2-3)Gal(b1-4)GlcNAc(b1-6)GalNAc; settings: glycan notation: IUPAC condensed, linker removed
In short: as §1

[20] = test system: Neu5Ac(a2-3)Gal(b1-4)GlcNAc(b1-3)Gal(b1-3)GlcNAc; settings: glycan notation: IUPAC condensed, linker removed
In short: as §1

Sequence of PILRa (Mus musculus), Q2YSF3 (Q2YSF3 entry or part of it): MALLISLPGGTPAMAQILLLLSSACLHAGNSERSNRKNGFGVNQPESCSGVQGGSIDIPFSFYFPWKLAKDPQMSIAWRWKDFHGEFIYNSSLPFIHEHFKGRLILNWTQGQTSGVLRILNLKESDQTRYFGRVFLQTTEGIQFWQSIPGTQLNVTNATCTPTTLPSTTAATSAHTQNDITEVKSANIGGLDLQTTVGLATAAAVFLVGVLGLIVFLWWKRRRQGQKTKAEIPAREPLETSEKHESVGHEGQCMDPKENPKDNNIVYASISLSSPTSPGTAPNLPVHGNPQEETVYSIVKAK
Sequence of 6RG (Lolium perenne) (chain, as listed by the source): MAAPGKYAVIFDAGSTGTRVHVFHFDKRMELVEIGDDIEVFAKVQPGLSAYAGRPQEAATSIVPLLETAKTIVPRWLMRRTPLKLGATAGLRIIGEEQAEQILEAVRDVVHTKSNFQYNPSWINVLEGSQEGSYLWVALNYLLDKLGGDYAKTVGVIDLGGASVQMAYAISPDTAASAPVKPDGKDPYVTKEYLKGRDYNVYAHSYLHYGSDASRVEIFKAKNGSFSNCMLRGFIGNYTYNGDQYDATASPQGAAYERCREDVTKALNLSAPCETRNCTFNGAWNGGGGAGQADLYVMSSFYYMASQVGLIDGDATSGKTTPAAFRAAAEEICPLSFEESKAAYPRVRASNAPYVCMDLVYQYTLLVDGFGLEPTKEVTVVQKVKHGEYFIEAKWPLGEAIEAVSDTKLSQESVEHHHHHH
Sequence of Avaren (Actinomycete K97) (chain, as listed by the source): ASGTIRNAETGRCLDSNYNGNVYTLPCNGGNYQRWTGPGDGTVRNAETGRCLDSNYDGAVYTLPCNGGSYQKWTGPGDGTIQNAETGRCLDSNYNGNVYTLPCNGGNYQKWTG
Sequence of C3b (Homo sapiens), P01024 (P01024 23-667): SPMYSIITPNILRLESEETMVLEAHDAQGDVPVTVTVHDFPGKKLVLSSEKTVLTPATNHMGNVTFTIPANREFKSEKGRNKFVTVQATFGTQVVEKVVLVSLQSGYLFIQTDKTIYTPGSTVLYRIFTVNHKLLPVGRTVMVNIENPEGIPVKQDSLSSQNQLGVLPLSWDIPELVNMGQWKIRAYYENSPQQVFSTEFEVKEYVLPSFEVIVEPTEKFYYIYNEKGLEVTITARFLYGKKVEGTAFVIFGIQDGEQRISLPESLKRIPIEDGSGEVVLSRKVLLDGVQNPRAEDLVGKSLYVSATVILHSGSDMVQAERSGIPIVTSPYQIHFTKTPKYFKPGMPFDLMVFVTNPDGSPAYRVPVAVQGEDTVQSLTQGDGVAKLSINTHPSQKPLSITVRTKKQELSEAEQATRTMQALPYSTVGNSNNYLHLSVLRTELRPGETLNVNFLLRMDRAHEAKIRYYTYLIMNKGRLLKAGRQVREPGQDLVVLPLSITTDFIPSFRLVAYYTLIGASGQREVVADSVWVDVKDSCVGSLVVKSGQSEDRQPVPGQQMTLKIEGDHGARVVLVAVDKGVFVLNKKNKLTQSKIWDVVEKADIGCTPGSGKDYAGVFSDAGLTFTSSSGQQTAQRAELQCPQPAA
Sequence of Neurocan (Homo sapiens), O14594 (O14594 other isoform, or with tags, fused parts or gaps): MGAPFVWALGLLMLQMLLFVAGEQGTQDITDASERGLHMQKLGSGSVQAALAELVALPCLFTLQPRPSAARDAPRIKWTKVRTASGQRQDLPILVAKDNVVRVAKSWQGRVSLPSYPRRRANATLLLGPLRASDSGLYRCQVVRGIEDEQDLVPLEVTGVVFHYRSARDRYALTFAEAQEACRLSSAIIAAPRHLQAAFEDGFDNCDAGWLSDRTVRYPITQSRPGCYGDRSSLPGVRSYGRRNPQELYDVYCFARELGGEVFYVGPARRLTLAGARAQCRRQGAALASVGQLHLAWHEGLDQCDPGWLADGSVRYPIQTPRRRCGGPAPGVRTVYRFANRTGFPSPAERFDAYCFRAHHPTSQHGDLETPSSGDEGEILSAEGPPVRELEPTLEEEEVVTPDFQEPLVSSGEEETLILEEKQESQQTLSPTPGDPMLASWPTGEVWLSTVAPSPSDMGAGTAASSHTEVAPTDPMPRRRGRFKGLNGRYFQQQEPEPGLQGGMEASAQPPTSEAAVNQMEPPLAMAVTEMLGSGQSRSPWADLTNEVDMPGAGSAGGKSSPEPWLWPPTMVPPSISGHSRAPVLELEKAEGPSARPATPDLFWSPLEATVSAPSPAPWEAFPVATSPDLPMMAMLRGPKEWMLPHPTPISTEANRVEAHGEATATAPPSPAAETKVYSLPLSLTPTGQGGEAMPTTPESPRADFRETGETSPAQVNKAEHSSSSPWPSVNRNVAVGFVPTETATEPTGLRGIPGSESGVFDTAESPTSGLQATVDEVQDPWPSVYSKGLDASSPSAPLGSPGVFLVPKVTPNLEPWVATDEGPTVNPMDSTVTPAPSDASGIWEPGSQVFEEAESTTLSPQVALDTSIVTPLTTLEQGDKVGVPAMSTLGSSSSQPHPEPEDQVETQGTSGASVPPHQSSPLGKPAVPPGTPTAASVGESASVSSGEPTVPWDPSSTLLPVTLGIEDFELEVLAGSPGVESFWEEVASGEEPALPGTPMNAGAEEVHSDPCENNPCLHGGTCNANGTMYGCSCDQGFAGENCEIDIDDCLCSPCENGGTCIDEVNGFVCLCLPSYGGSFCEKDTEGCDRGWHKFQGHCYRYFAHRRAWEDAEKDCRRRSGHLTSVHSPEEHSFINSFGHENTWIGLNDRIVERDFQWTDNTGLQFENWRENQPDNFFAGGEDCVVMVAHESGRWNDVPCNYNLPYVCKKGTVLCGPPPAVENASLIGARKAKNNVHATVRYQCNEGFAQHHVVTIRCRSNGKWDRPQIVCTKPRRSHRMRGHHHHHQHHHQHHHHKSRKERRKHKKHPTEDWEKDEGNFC
Sequence of CHT (Homo sapiens) (chain, as listed by the source): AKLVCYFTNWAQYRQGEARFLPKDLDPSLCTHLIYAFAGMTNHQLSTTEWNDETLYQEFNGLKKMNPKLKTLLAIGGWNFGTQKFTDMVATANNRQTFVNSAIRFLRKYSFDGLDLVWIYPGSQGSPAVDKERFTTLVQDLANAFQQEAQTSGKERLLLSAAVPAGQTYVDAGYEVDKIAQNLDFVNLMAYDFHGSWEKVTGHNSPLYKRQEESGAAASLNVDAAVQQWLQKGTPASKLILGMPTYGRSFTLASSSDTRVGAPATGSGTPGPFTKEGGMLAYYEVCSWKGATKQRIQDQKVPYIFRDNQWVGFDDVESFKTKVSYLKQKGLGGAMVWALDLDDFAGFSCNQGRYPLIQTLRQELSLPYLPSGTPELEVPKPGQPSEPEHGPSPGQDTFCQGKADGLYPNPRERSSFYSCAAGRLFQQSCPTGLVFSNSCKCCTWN
Sequence of PILRb (Mus musculus), Q2YSF2 (Q2YSF2 entry or part of it): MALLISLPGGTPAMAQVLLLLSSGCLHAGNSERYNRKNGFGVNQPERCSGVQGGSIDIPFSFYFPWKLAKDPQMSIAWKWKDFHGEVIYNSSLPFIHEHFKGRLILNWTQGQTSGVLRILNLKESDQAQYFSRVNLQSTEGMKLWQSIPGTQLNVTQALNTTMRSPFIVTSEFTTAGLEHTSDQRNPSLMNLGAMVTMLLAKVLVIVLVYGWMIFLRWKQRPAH

In the case of PILRa (Mus musculus), Q2YSF3, the “glycan array binding signal (z-score)” value [1] is reported as -0.185, the “glycan array binding signal (z-score)” value [2] is reported as 1.21 and the “glycan array binding signal (z-score)” value [3] is reported as -0.272.

PILRb (Mus musculus), Q2YSF2 was tested, and the “glycan array binding signal (z-score)” value [1] was -0.119.

In the case of Siglec-8 (Homo sapiens), Q9NYZ4, the “glycan array binding signal (z-score)” value [4] is reported as -0.203, the “glycan array binding signal (z-score)” value [5] is reported as 0.029 and the “glycan array binding signal (z-score)” value [6] is reported as 0.406. The “glycan array binding signal (z-score)” value [7] was 0.635, the “glycan array binding signal (z-score)” value [8] was -0.161 and the “glycan array binding signal (z-score)” value ([9]; mutation: R125K) was -0.378. For the same substance, the “glycan array binding signal (z-score)” value [10] was -0.138 and the “glycan array binding signal (z-score)” value [11] was -0.207.

With Avaren (Actinomycete K97) the “glycan array binding signal (z-score)” value [12] was -0.137, the “glycan array binding signal (z-score)” value [13] was 0.039 and the “glycan array binding signal (z-score)” value [3] was -0.138. For the same substance, the “glycan array binding signal (z-score)” value [14] was -0.116.

With 6RG (Lolium perenne) the “glycan array binding signal (z-score)” value [12] was -0.191, the “glycan array binding signal (z-score)” value [15] was -0.244 and the “glycan array binding signal (z-score)” value [16] was -0.075.

With MpAFP RI GFP (Marinomonas primoryensis) the “glycan array binding signal (z-score)” value [17] was -0.808, the “glycan array binding signal (z-score)” value [18] was -0.665 and the “glycan array binding signal (z-score)” value [19] was -0.342.

For Neurocan (Homo sapiens), O14594, the “glycan array binding signal (z-score)” value [20] was 0.948.

C3b (Homo sapiens), P01024 was tested, and the “glycan array binding signal (z-score)” value [9] was 0.362 and the “glycan array binding signal (z-score)” value [2] was -0.787.

In the case of CHT (Homo sapiens), the “glycan array binding signal (z-score)” value ([14]; mutation: D138V, E140I) is reported as -0.118.
